Compound activity: PubChem BioAssay, ICCB-Longwood Screening Facility, Harvard Medical School
Vaccinia pol inh = blocks vaccinia virus processive DNA synthesis; normalized absorbance, % (test concentration not listed); 46,000 tested, 0.94% active; in vitro processive DNA synthesis, absorbance read-out; hits give low values; in the data active means normalized absorbance mostly below about 85%, no sharp cut-off; inactive means mostly above about 86%
The depositor's hits bear a star. Only a selection was taken, and hits are over-represented in it overall.

CCOc1ccc(-c2c(C#N)c(N)nc(SCC#N)c2C#N)cc1 was read as Vaccinia pol inh 100.9.
Screening CC(c1ccccc1)N1C(=O)NC(=O)/C(=C/c2coc3ccccc3c2=O)C1=O (configuration not stated) returned Vaccinia pol inh 91.4.
`CCCCN(C(=O)c1cc2c(s1)-c1ccccc1OC2)C1CCN(C(C)=O)CC1` gave Vaccinia pol inh 97.5.
O=C(Nc1cccc(Cl)c1)c1cc(O)cc(O)c1 was read as Vaccinia pol inh 101.1.
O=C(NCc1ccccc1)c1cc2c(s1)-c1ccccc1SC2 was read as Vaccinia pol inh 103.3.
`CC(NCc1c(C(=O)O)n(C)c2ccccc12)C12CC3CC(CC(C3)C1)C2` (configuration not stated) gave Vaccinia pol inh 102.9.
COc1ccc(N2C(=O)C=C(c3ccc(F)cc3)C2/C=N/O)cc1 (configuration not stated) was read as Vaccinia pol inh 99.8.
For CCOC(=O)c1cnc2c(ccc3ccccc32)c1NC1CC(C)(C)NC(C)(C)C1 the results were Vaccinia pol inh 58.1*.
Screening O=C(COc1ccccc1F)OCC(=O)N1CCCCC1 returned Vaccinia pol inh 103.0.
`CCn1c2ccccc2c2cc(C=Nc3cccc(C#N)c3)ccc21` gave Vaccinia pol inh 77.4*.
O=C(O)c1cccc(-c2ccc(/C=c3/sc4nc5ccccc5n4c3=O)o2)c1 was read as Vaccinia pol inh 100.1.
Cc1ccccc1COc1ccc2oc(-c3ccccc3)c(C(=O)O)c2c1 was read as Vaccinia pol inh 87.1*.
For O=c1cc(-c2ccccc2)[nH]c(=S)[nH]1 the results were Vaccinia pol inh 100.3.
`CC(C)CN(C(=O)Nc1ccccc1)C1=NCC(C)S1` (configuration not stated) gave Vaccinia pol inh 100.5.
Screening O=C(Cc1cccc2ccccc12)N1CCN(Cc2ccccc2)CC1 returned Vaccinia pol inh 101.9.
For Brc1ccccc1C=Nc1cccc2cnccc12 the results were Vaccinia pol inh 81.0.
For Cc1ccccc1C1CC(=O)c2c(ccc3ccccc23)N1 (configuration not stated) the results were Vaccinia pol inh 99.1.
`CN1CCC(N(C)C(=O)/C(=C/c2ccc(Cl)cc2)c2ccc(F)cc2)CC1` gave Vaccinia pol inh 107.4.
CN1/C(=C/C=C/c2oc3ccccc3[n+]2C)Oc2ccccc21 was read as Vaccinia pol inh 89.0*.
`O=C(/C=C/c1ccco1)C1(O)CCCCC1` gave Vaccinia pol inh 91.2.
`O=C(NCCC1=CCCCC1)c1cc2c(s1)-c1ccccc1SC2` gave Vaccinia pol inh 94.0.
Screening Cc1cc(Nc2ccccc2)nc(Nc2ccccc2)n1 returned Vaccinia pol inh 100.0.
Screening Cc1ccc2oc(=O)c3cc(C(=O)N4CCN(c5ccc(F)cc5)CC4)sc3c2c1 returned Vaccinia pol inh 101.0.
`CC(C)Cc1ccc2c(N)c(C(=O)c3ccccc3)sc2n1` gave Vaccinia pol inh 100.9.
For Cc1ccc(Sc2cn[nH]c2C)cc1 the results were Vaccinia pol inh 72.9*.
Screening CN1C(=O)/C(=C/c2cn(CC(=O)O)c3ccccc23)c2ccccc21 returned Vaccinia pol inh 73.1*.
CN1CCN(C(=O)COc2cc(=O)n(C)c3ccccc23)CC1 was read as Vaccinia pol inh 84.6.
Screening CCOc1cc(/C=C2/SC(=S)NC2=O)cc(Br)c1O returned Vaccinia pol inh 68.9*.
Screening CC(C)N(C(=O)C12CC3CC(CC(C3)C1)C2)c1ccccn1 returned Vaccinia pol inh 88.4.
For O=C(O)c1cc2c(s1)CCC2 the results were Vaccinia pol inh 100.8.
`CCCNC(=O)c1ccc2ccccc2c1` gave Vaccinia pol inh 106.5.
For Cc1ccccc1-c1nnc(NC(=O)c2ccccc2Cl)s1 the results were Vaccinia pol inh 98.8.
`c1ccn(-c2cnccn2)c1` gave Vaccinia pol inh 102.2.
Screening CCCc1ccc(/C(=N/O)C(=O)O)s1 returned Vaccinia pol inh 98.3.
`O=C1N[C@H](C(=O)O)C1Cc1ccccc1` (some centres not stated) gave Vaccinia pol inh 98.6.
COc1ccc(C(=O)CSC2=NCCCCCC2)cc1 was read as Vaccinia pol inh 64.6*.
`Cc1ccc2c(c1)C1C=CCC1C(c1ccc(N=Cc3ccccc3)cc1)N2` (configuration not stated) gave Vaccinia pol inh 96.9.
`CCOC(=O)CSc1nnc(NC(C)=O)s1` gave Vaccinia pol inh 88.5.
N#Cc1cc2c(nc1SCc1ccc(Cl)cc1)CCCC2=O was read as Vaccinia pol inh 101.4.
Screening O=C(/C=C/c1ccccc1)/C=C/c1ccco1 returned Vaccinia pol inh 77.6.
Screening O=C(NC(Nc1ccccc1)(C(F)(F)F)C(F)(F)F)c1ccccc1 returned Vaccinia pol inh 89.8.
`Cc1ccc2cc3cc(C(=O)NCCN4CCN(c5cccc(Cl)c5)CC4)sc3nc2c1` gave Vaccinia pol inh 104.2.
`FC(F)(F)c1cnc(-c2cnoc2)c(Cl)c1` gave Vaccinia pol inh 129.6.
